Assay outcomes deposited in PubChem BioAssay by National Center for Advancing Translational Sciences (NCATS).
HCMV antiviral – inhibitors of human cytomegalovirus; actives 4.5% (n = 410,000); activity change, negative = inhibition, % at 57.5 µM; HFF cells, HCMV-luciferase reporter, 72 h; active compounds read low; in the data active = activity change below about -60%; inconclusive = no clear call, values can overlap the other calls; inactive = above about -39%
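HFF cells seeded 16 h at 37C, treated with compounds, infected with luciferase-reporter HCMV at MOI 1 PFU/cell; luciferase read at 72 h post infection, normalized to buffer-only and Salinomycin controls.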
VACV Venus inh – vaccinia inhibition (Venus reporter); Vaccinia virus Venus reporter expression, fluorescence; Potency, µM (doses to about 36.5 µM), actives largely listed as inhibitors; actives 0.46% (n = 330,000); AID 720580; calls by dose curve; tested in A549 cells; note: nearly all actives have a fitted effect of over 30% in size
FBPA Giardia inh – Giardia lamblia aldolase inhibition; A8B2U2; actives 0.71% (n = 290,000); Potency, µM (highest dose often 59.6 µM), hits mostly inhibitors; purified Giardia FBPA; note: nearly all actives have a fitted effect of over 55% in size
Target sequence (A8B2U2 whole entry, looked up): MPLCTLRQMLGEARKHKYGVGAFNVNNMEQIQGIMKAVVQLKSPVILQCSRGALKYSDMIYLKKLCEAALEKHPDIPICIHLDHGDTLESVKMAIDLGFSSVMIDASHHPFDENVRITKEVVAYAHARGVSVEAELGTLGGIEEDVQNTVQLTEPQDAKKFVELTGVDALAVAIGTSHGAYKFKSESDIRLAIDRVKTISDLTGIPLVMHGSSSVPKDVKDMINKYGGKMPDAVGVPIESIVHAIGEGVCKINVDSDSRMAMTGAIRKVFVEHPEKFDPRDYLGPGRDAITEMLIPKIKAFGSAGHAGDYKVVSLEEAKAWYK
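40 nM FBPA preincubated 10 min at RT with compound (up to 57.5 uM final), then substrate plus GAPDH/TPI/NAD/arsenate coupling and diaphorase/resazurin added. Fluorescence read after 20 min at RT, 525/598 nm.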
FMDV antiviral – foot and mouth disease virus antiviral activity | FMDV antiviral cell-based qHTS | Potency, µM (series often up to 57.9 µM), actives largely listed as inhibitors | actives 1.2% (n = 410,000); calls by dose curve; tested in HEK293T cells; note: read-out not given here; nearly all actives have a fitted effect of over 45% in size
Vaccinia mCherry – vaccinia inhibition (mCherry reporter); Vaccinia virus mCherry reporter infection, fluorescence; Potency, µM (titrated, usually from 36.5 µM), usual class: inhibitors; actives 0.63% (n = 310,000); AID 720579; calls by dose curve; tested in A549 cells; note: nearly all actives have a fitted effect of over 35% in size
HCV inh – inhibitors of hepatitis C virus infection. Huh7.5.1 HCVcc-Cre infection, luciferase reporter, 44 h. Potency, µM (series often up to 41.8 µM), actives largely listed as inhibitors. actives 3.4% (n = 340,000)
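A cell-based infection assay in which seeded cells (1,000 per well) receive test compound after 4 h, are inoculated with HCVcc-Cre at approximately 0.5 moi, and are incubated 44 h before luminescence detection.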
Numbers stand for hits; 0 = inactive; ? = inconclusive; - = not tested or not shown; [ ] = dose if it differs, or a comment. This is a sample that favours compounds with a hit; in the whole collection about 7.5% have one here. Unless noted, calls come from the whole dose curve; as a rule, active = well fitted curve in the direction sought with a large enough effect; inconclusive = small, poorly fitted or top-dose-only effect, or another doubt; inactive = no such curve, though single readings can be large; an effect the other way counts as inactive or inconclusive.

SMILES	HCMV antiviral	VACV Venus inh	FBPA Giardia inh	FMDV antiviral	Vaccinia mCherry	HCV inh
COc1ccccc1/C=N/NC(=O)c1ccc(C)nc1	0	-	0	0	-	0
CC(=O)Nc1ccccc1NC(=O)C/C(C)=N/NC(=O)c1ccncc1	-88.6	-	0	0	-	0
CC(=NNC(=O)c1ccncc1)c1ccc(O)cc1O	0	?	-	0	?	11.2µM
O=C(C[C@@H]1C/C=C/CC[C@H](Cc2ccc(F)cc2)C(=O)OCCNC1=O)N[C@H](CO)Cc1ccccc1	0	0	-	0	?	10µM
Cc1cccc(OCC(=O)NC(Cc2ccccc2)C(=O)O)c1 (stereo not given)	0	0	0	0	0	0
Cn1c(=O)c2c(nc(N3CCCCCC3)n2Cc2cccc3ccccc23)n(C)c1=O	?	0	0	28µM	?	?
CCOc1cccc(NC(=O)C2CC(=O)N(C)C(=Nc3ccc(F)cc3)S2)c1 (stereo not given)	0	0	-	0	0	-
CCC(CC)C(=O)Nc1nc(-c2ccc3c(c2)CCN3C(=O)C2CC2)c(C)s1	-101.7	0	0	11.2µM	-	?
O=C(Nc1cccc(-c2nc3ncccc3o2)c1)c1ccc(-c2cccc(Cl)c2Cl)o1	-91.5	0	-	11.2µM	?	-
CCCCCCN1C[C@@H](n2cc(COC(=O)c3ccccc3)nn2)[C@H](O)C[C@@H]1c1ccc(OC)cc1	0	?	-	?	?	-
COCCn1c(=S)[nH]c2cc(C(=O)N3CCN(C4CCCCC4)CC3)ccc2c1=O	0	0	-	0	?	-
COc1ccc(C(=O)NCC(=O)N2CCN(c3ccc(Cl)cc3)CC2)cc1	?	0	0	0	0	0
N#C/C(=C(/O)COC(=O)COc1cccc(Br)c1)c1nc2ccccc2[nH]1	-78	-	0	0	-	0
Cc1nn(C(=O)c2ccccc2)c(C)c1S(=O)(=O)N1CCCCCC1	0	0	-	0	0	-
Cc1nnc(SCC(=O)Nc2ccc(S(=O)(=O)N3CCCCC3)cc2)s1	-65	0	-	0	0	0
Cc1ccccc1-n1ccnc1SCC(=O)Nc1cccc(S(=O)(=O)NC2=NCCC2)c1	-61	0	-	0	0	0
CCOc1cc(N2CCOCC2)c(OCC)cc1NC(=O)COc1cccc(CC)c1	0	-	-	0	-	10µM
COc1ccccc1CNC(=O)COC(=O)c1ccc(C)c(S(=O)(=O)N2CCCCC2)c1	0	0	-	0	0	0
CC1CC(C)CN(S(=O)(=O)N2CCC(C(=O)NCCC3=CCCCC3)CC2)C1 (stereo not given)	0	-	0	0	-	0
CNc1nc(-c2ccc3c(c2)CCN3C(=O)c2ccccc2C)cs1	0	0	0	0	?	?
Nc1nc(-c2ccccc2)[nH]c(=O)c1N=O	0	13µM	0	0	?	0
COc1ccccc1/C(C)=N/NC(=S)NCc1ccccc1	0	0	0	0	0	?
CCOc1ccc(Nc2c3ccccc3nc3ccccc23)cc1	-81	?	0	?	5.6µM	4µM
CC1Cc2cc(S(=O)(=O)N3CCC(C(=O)N(C)Cc4ccco4)CC3)ccc2N1C(=O)C1CCC1 (stereo not given)	0	-	0	0	-	0
COc1cn(CC(=O)Nc2ccc(F)cc2)c(CN2CCCCC2)cc1=O	0	0	-	0	0	-
SMILES	HCMV antiviral	VACV Venus inh	FBPA Giardia inh	FMDV antiviral	Vaccinia mCherry	HCV inh
COc1cccc(CNc2nc3cc(-c4ccccc4C)sc3c(=O)n2C)c1OC	0	0	-	0	0	-
O=S(=O)(Nc1ccc(Cc2ccncc2)cc1)c1ccc(Br)s1	?	-	0	0	-	0
Cc1[nH]nc2c1C(c1cn[nH]c1-c1ccc(F)cc1)C(C#N)=C(N)O2 (stereo not given)	0	?	0	22.4µM	-	0
O=C1NC(=NCc2ccccc2)S/C1=C\c1ccccc1	-67.8	0	0	0	?	0
CCCC(C)NC(=O)CSc1nc2ccc(C)cc2[nH]1 (stereo not given)	0	-	0	0	-	0
CCCOC(=O)c1ccc(NC(=O)CSC2=Nc3ccccc3C3CC=NN23)cc1 (stereo not given)	0	-	0	0	-	0
CCOC(=O)c1nnn(CC(=O)NC(=O)Nc2ccc(F)cc2)c1C(=O)OCC	0	0	0	0	0	0
NS(=O)(=O)c1ccc(NC(=O)COc2ccc(Cl)cc2)cc1	0	-	0	0	-	0
OCCCn1c(C2CCCN2c2nc(-c3ccc(Cl)cc3)cs2)nc2cc(C(F)(F)F)ccc21 (stereo not given)	-66	0	-	0	?	?
Cc1ccccc1C(=O)NC1CCN(Cc2ccccc2)CC1	0	0	0	0	0	0
COC(=O)[C@H](Cc1ccccc1)NC(=O)/C=C/[C@H]1O[C@@H](n2cc(C)c(=O)[nH]c2=O)C[C@@H]1O	0	0	-	0	0	-
COc1ccc(-n2ncc(C(=O)N3CCN(C(=O)c4ccco4)CC3)c2C2CCN(C(=O)OC(C)(C)C)CC2)cc1	0	0	-	0	0	-
CSCCC(NC(=O)c1ccccc1)C(=O)NNC(=O)c1ccccc1 (stereo not given)	-62	-	-	0	-	0
COc1cc(C[C@@H]2C(=O)OC[C@H]2Cc2ccc(OC)c(OC)c2)ccc1O	-89.8	?	-	20µM	?	?
CCCCc1ccc(NS(=O)(=O)c2cccc(C(=O)N3CCNC(=O)C3)c2)cc1	0	0	-	0	0	0
Cc1cccc(NC(=O)CSc2nnnn2C2CCCC2)c1	0	0	0	0	0	0
NC1=NC(=O)C(Cc2cc(Cl)ccc2Cl)S1 (stereo not given)	0	-	0	0	-	0
CC(C)(C)c1ccc(Oc2ccc(NC(=O)CCC(=O)OCC(=O)c3ccccc3)cc2)cc1	0	0	-	0	0	-
CC(=O)c1cccc(Nc2c3c(nc4nc(-c5cccs5)nn24)CCCC3)c1	0	0	-	0	0	-
Cc1ccccc1C(=O)N1CCc2cc(-c3nc(NC(=O)Cc4ccc5c(c4)OCO5)sc3C)ccc21	-	-	0	?	-	3.16µM
COc1ccc(-c2oc3c(c2C(=O)OCCO)C(OCCCO)CCC3)cc1 (stereo not given)	0	0	-	0	0	-
O=C(Nn1c(Cc2ccccc2)nc2ccccc2c1=O)c1c(O)c2cccc3c2n(c1=O)CCC3	-66	-	0	0	-	0
O=C1CC(NS(=O)(=O)c2ccc([N+](=O)[O-])cc2)CN1c1ccc2c(c1)OCCO2 (stereo not given)	0	0	-	0	0	0[8.37 µM]
Cc1ccc(NC(=O)c2cc(N3C(=O)C=CC3=O)ccc2N2CCOCC2)cc1	?	0	0	?	0	10µM
CCC(C(=O)NCc1ccc(F)cc1)N(Cc1cccs1)C(=O)c1snc(C(N)=O)c1N (stereo not given)	0	0	0	0	0	0
SMILES	HCMV antiviral	VACV Venus inh	FBPA Giardia inh	FMDV antiviral	Vaccinia mCherry	HCV inh
COc1ccccc1N(C)S(=O)(=O)c1ccc(C(=O)N(C)Cc2ccc(OC(F)F)cc2)cc1	0	?	-	35µM	0	4µM
Cc1ccc(CN(C)C(=O)CN2C(=O)NC3(CCCc4ccccc43)C2=O)c(C)c1 (stereo not given)	0	-	-	0	-	10µM
C/C(=N\NC(=O)c1cc(-c2cccnc2)nc2ccccc12)c1ccc(O)cc1O	-93.5	?	0	0	11.2µM	3.98µM
Fc1ccccc1-c1nc(NCc2ccco2)c2ccccc2n1	-80.5	0	0	0	0	0
CCCCn1c(CCC)nc([N+](=O)[O-])c1Sc1ccc(Cl)cn1	-77.3	-	0	?	-	0
CCCCCn1c(=O)[nH]c2cc(C(=O)NCc3ccc(F)cc3)ccc2c1=O	0	0	-	0	0	-
O=C(Nc1ccc(C(=O)c2ccccc2)cc1)c1ccccc1	0	0	0	0	?	2.8µM
